CYP2C19 inhib: blockers of cytochrome P450 2C19 activity – biochemical, luminescence, ADME assay, primary screen | P33261 | CYP2C19 Supersomes, luciferin-H EGE luminescence, 30 min | inhibition, % at 5 µM | 21% of 96,000 active | AID 778, 2007;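 active = CYP2C19 inhibition above a set limit at 5 µM in the primary screen, cut at about 50% in these data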;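 note: plate controls were negative control wells for no effect and 2.5 mM tranylcypromine positive control for full effect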
Cav32 inh: Cav3.2 calcium influx blockers – cell-based, Fluo-4 calcium fluorescence, FDSS, MLSMR library, primary screen | Voltage-dependent T-type calcium channel subunit alpha-1H (Homo sapiens), O95180 | Cav3.2-expressing cells; active compounds read low | B-score at 10 µM | 4% of 100,000 active;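 active = single-dose well whose peak fluorescence ratio is a statistical outlier from its plate by either plate-standardised score or position-corrected B-score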
CYP2C9 act: human CYP2C9 activators, primary screen, biochemical, luminescence; 1.4% of 96,000 active; activation factor at 5 µM; AID 1024, 2008; recombinant CYP2C9, luciferin-H conversion; active compounds read high; factor 1 = untreated enzyme, 0 = blocked; Cytochrome P450 2C9 (Homo sapiens), P11712;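 active = activation factor of 2 or more for CYP2C9 at a 5 µM dose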;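 note: 0 = sulfaphenazole-blocked wells and 1 = vehicle-only wells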
Target sequence (P11712 whole entry, looked up): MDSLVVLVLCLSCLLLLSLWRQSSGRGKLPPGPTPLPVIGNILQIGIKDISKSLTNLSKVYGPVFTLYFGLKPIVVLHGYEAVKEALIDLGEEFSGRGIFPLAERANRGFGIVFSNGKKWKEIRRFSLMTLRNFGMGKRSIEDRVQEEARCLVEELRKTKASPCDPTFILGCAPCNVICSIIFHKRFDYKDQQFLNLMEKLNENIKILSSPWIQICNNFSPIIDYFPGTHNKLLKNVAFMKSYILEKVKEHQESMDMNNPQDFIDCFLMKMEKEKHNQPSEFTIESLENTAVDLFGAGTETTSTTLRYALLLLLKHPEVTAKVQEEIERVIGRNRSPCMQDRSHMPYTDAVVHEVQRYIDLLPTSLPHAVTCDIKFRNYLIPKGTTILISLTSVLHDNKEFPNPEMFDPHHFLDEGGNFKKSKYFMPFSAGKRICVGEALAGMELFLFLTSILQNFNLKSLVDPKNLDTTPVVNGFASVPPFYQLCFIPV
CYP2C9 inhib: blockers of cytochrome P450 2C9 activity – biochemical, luminescence, ADME assay, primary screen. CYP2C9 Supersomes, luciferin-H conversion. inhibition, % at 5 µM. 20% of 96,000 active. P11712;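 active = blocking of liver enzyme CYP2C9 beyond about 50% at 5 µM, limit read from the data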
CYP2C19 act: human CYP2C19 activators, primary screen, biochemical, luminescence | recombinant CYP2C19, luciferin-H EGE luminescence; active compounds read high; 0 = fully inhibited enzyme, 1 = untreated enzyme | activation factor at 5 µM | AID 1025, 2008 | 96,000 tested, under 10 active;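 active = activation factor of at least 2 at 5 µM in the primary screen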;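 note: 0 = wells with 2.5 mM tranylcypromine and 1 = vehicle-only wells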
Numbers without * were called inactive; . = not tested or not shown. Only some compounds are listed: those with a hit (about 27% of all), similar ones and a draw of the others.

SMILES | CYP2C19 inhib | Cav32 inh | CYP2C9 act | CYP2C9 inhib | CYP2C19 act
Cc1ccc(OCCSc2nnc(-c3ccncc3)n2C)cc1 | 92.7* | 0.221 | 0.6 | 42.9 | 0.1
CC1(c2nnc(-c3ccccc3)o2)CC(c2ccccc2)=NO1 (stereo unspecified) | . | -1.37 | . | . | .
CC[C@@H](C)C(NC(=O)OC(C)(C)C)c1cn([C@@H](Cc2ccc(O)cc2)C(=O)N2CCN(C(=O)OC(C)(C)C)CC2)nn1 (stereo partly specified) | . | -0.644 | . | . | .
Cc1c(C(C)(C)C)c(C=S)n2ccccc12 | 34.2 | 0.0636 | 0.7 | 34.8 | 0.7
N#Cc1ccsc1NC(=O)COC(=O)CCCSc1nc2ccccc2s1 | 18.1 | 0.0305 | 0.6 | 35.2 | 0.8
COc1ccc2c(c1)C(=NN)c1cc(OC)ccc1-2 | 38.3 | 0.332 | 0.4 | 61.8* | 0.6
Cc1cc(-n2c(C)cc(C(=O)CSc3nc4ccccc4c(=O)n3Cc3ccco3)c2C)no1 | 2.2 | 0.0338 | 1 | -4.8 | 1
CCc1cccc2c(=O)c(C(=O)N3CCOCC3)c[nH]c12 | -3.9 | 0.44 | 1 | -3.8 | 1
CC1(C2(O)CC(c3ccccc3)ON2)CCCCC1 (stereo unspecified) | 53.7* | -0.0476 | 0.8 | 15.7 | 0.5
Oc1ccc2ccccc2c1/C=N/n1cnnc1 | . | 0.554 | . | . | .
COc1ccccc1N(CC(=O)Nc1ccccc1C(=O)NCC(C)C)S(C)(=O)=O | 46.8 | 0.36 | 0.2 | 77.1* | 0.5
CC(C)n1c(NCc2cc(Cl)ccc2O)nc2ccccc21 | 16.8 | 1.27 | 0.8 | 16.8 | 0.8
Cc1ccc2occ(C(c3nnnn3C3CCCC3)N3CCN(C(=O)c4ccco4)CC3)c(=O)c2c1 (stereo unspecified) | 81.5* | 0.708 | 0.2 | 82.8* | 0.2
Cc1ccc(S(=O)(=O)NCC(=O)N(CC(=O)NC2CCCC2)c2ccc3c(c2)OCCO3)cc1 | 48.2 | . | 0.4 | 61.2* | 0.5
CC(c1ccccc1)N1C(=O)c2ccc(C(=O)NCc3ccco3)cc2C1=O (stereo unspecified) | . | -3.9* | . | . | .
COc1ccc(N2CCN(Cc3nc4c(c(=O)[nH]c(=O)n4C)n3Cc3cccc(Cl)c3)CC2)cc1 | . | -0.0378 | . | . | .
CCN(CC)C(=O)C1CCCN(c2ccc([N+](=O)[O-])cc2/C=N/NC(=O)c2cccc([N+](=O)[O-])c2)C1 (stereo unspecified) | 38.3 | . | 0.6 | 44.6 | 0.6
COc1ccccc1CNC(=O)C1CCCN(S(=O)(=O)c2cnc[nH]2)C1 (stereo unspecified) | 96.6* | 0.199 | 0.1 | 90.0* | 0
O=C(C1=C[C@@H](C2CCCCC2)C[C@@H](OCCCCO)O1)N1CCOCC1 | . | 1.89 | . | . | .
COc1n[nH]c2nncnc12 | -21.4 | 0.137 | 1.2 | -23.7 | 1.2
CN(C1=NC(=O)C(CC(=O)Nc2ccc(Br)cc2)S1)c1ccc(O)cc1 (stereo unspecified) | 10.3 | 0.0747 | 0.4 | 62.1* | 0.9
Cc1cc(NC(=O)CCC(=O)N(c2ccccc2)C(C(=O)NC2CCCCC2)c2cccs2)no1 (stereo unspecified) | . | -3.02 | . | . | .
COc1cc2nc(SCc3c(C)noc3C)n(CCC3=CCCCC3)c(=O)c2cc1OC | 32.6 | -3.84 | 0.3 | 74.0* | 0.7
O=C(NCc1nc2ccccc2[nH]1)c1ccco1 | 22.4 | 1.36 | 1 | 0.6 | 0.8
COc1cccc(CNc2ccc(Br)cn2)c1O | 37.7 | -6.5* | 1.2 | -16.1 | 0.6
SMILES | CYP2C19 inhib | Cav32 inh | CYP2C9 act | CYP2C9 inhib | CYP2C19 act
NC(=O)C1CCN(C(=O)c2ccc(CS(=O)(=O)c3c(Cl)cccc3Cl)o2)CC1 | -11.5 | -0.0208 | 0.9 | 8.5 | 1.1
COc1ccc(CNC(=O)c2cc3c(s2)CS(=O)C3)cc1 (stereo unspecified) | 70.6* | 0.0525 | 0.5 | 53.6* | 0.3
CCC(=O)Nc1ccc(S(=O)(=O)NCCc2ccccc2)cc1 | 75.3* | 1.27 | 0.6 | 35.4 | 0.2
Cc1cc(NC(=O)CN2CCN(S(=O)(=O)c3ccc4ccccc4c3)CC2)no1 | 0.3 | 0.108 | 1.6 | -64.2 | 1
COC(=O)CN1CCN(C(=O)c2ccc(F)cc2)c2ccccc2C1 | 53.3* | 0.424 | 1 | 1.2 | 0.5
CCCn1c(CCNC(=O)c2cccs2)nc2ccccc21 | . | 0.265 | . | . | .
COc1cc(C(=O)NS(=O)(=O)c2ccccc2C)ccc1Cc1cn(C)c2ccc(NC(=O)OC3CCCC3)cc12 | . | -5.9* | . | . | .
CCOC(=O)C1CCCN(C(=O)CC(C)c2ccccc2)C1 (stereo unspecified) | 79.0* | -0.754 | 0.2 | 84.4* | 0.2
COC(=O)C1=C(C)OC(N)=C(C#N)C1c1c(C)nn(-c2ccccc2)c1Cl (stereo unspecified) | 97.0* | -5.13* | 0 | 96.0* | 0
Cc1ccc2nc(-c3ccc(NC(=O)Cc4cccs4)cc3)[nH]c2c1 | 3.4 | 1.07 | 0.6 | 43.6 | 1
O=C(Cn1ncc2c(=O)oc3ccccc3c21)NCCN1CCN(c2ccccc2F)CC1 | 4.4 | 1.54 | 0.7 | 34.7 | 1
Cc1ccc(-c2cc(C(=O)NC3=NCCS3)c3cc(Br)ccc3n2)o1 | 51.9* | . | 0.8 | 19.9 | 0.5
O=C(NCc1ccco1)c1ccc2c(c1)N(Cc1ccccc1)C(=O)CS2 | 34.8 | -4.51 | 0.2 | 78.2* | 0.7
O=C(Nc1nc2ccccc2s1)C1CCCO1 (stereo unspecified) | 40.2 | 0.954 | 0.8 | 18.4 | 0.6
O=C(Nc1cccnc1)c1cc2nc(C3CC3)cc(C(F)(F)F)n2n1 | 63.7* | 0.501 | 0.3 | 73.5* | 0.4
Cc1ccccc1-n1nnnc1SCc1ncc(-c2ccccc2)o1 | 30.6 | . | 0.2 | 81.8* | 0.7
O=C(COC(=O)c1ccco1)Nc1ccc(Br)cc1 | 25.3 | -0.344 | 0.6 | 37.1 | 0.7
COC(=O)c1cc(NC(=O)c2ccc(Cn3cc(Cl)cn3)o2)cc(C(=O)OC)c1 | 77.2* | 0.341 | 0.1 | 89.4* | 0.2
CCn1c(NC(=O)c2ccc(F)cc2)c2ccccc2nc1=O | 72.2* | 0.81 | 0.8 | 20.1 | 0.3
CCOc1cc(S(=O)(=O)n2cc(-c3ccc(F)cc3)c(N)n2)cc(OCC)c1OCC | 25.7 | -5.49* | 0.3 | 75.0* | 0.7
CCCCn1c2c(c3ccccc31)CCc1nonc1-2 | -5.1 | -0.107 | 1 | -0.5 | 1.1
COc1ccc(C(=O)/C(=C\c2ccco2)N2C=CC=CC2=C(C#N)C#N)cc1 | 14.9 | -6.84* | 0.7 | 34.1 | 0.9
CCN1CCCC1CNC(=O)c1cn(CC)c2ccc(S(=O)(=O)N3CCCCCC3)cc2c1=O (stereo unspecified) | 13.4 | . | 0.6 | 39.7 | 0.9
Cc1nc2c3c(-c4ccccc4)c(-c4ccccc4)oc3ncn2n1 | 1.4 | . | 0.9 | 11.2 | 1

Compound activity: PubChem BioAssay, several laboratories
